Only some compounds are listed: those with a hit (about 2.4% of all), similar ones and a draw of the others.
D2 antagonist: antagonizes the human D2 dopamine receptor; HEK293 TREx D2 cells, calcium flux, dopamine EC80; inhibition, % at 10 µM; AID 485344; hit rate 2% among 340,000; P14416; in the data active = inhibition above about 30%; inactive = below that, where a call was filed; also: 0% is about no effect
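Calcium flux kinetic readout in an inducible HEK293 TREx D2 line plated overnight at 30 C. After 180 s compound exposure, an EC80 dopamine challenge follows with another 180 s kinetic read to detect antagonism.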
D2 PAM-1: potentiates the human D2 dopamine receptor allosterically; P14416; DiscoveRx D2 beta-arrestin cells, luminescence, 90 min; 100% = 57 uM dopamine signal; potentiation, % (test concentration not listed); hit rate 0.23% among 360,000; AID 624464; in the data active = potentiation above about 50%; inconclusive = mostly about 30% to 49%
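PathHunter beta-arrestin assay in DiscoveRx D2 cells. Compounds were added with an EC20 of dopamine (50 nM final) for 90 min at 37 deg C. Luminescence was read 1 h after detection reagent, with 57 uM dopamine as the EC100 control.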
D2 ag-1: activates the human D2 dopamine receptor | P14416 | HEK293 T-REx D2 cells, calcium flux agonist mode | activation, % at 2 µM | hit rate 0.53% among 340,000;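 active = activation over 3 SD above normal in the single-dose calcium agonist read, cut at about 30% in these data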; also: 0% is about no effect
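Calcium-flux readout, 1 cycle/sec over 180 s following compound pin transfer, in inducible HEK293 Trex D2 cells (force-coupled); dopamine controls included. Positive calcium responses during this window marked compounds as potential agonists.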
D2 ag-2: activates the human D2 dopamine receptor. activation, % (concentration not given with the values). P14416. hit rate 0.084% among 360,000. DiscoveRx PathHunter D2 beta-arrestin, luminescence, 90 min; 100% = 57 uM dopamine signal; in the data active = activation above about 40%; inconclusive = between about 15% and that limit
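Agonist mode: compounds alone added to overnight-plated D2 PathHunter cells for 90 min at 37 C, with 57 uM final dopamine (EC100) defining full response. Beta-arrestin recruitment detected by chemiluminescent reagent, read after 1 h at ambient temperature.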
D2 PAM-2: positively modulates the human D2 dopamine receptor allosterically; P14416; HEK293 T-REx D2, calcium flux, EC20 dopamine potentiation; potentiation, % at 10 µM; hit rate 0.34% among 340,000;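 active = potentiation over 3 SD above the plate norm, cut at about 30% in these data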; also: 0% is about no effect
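Potentiation of an EC20 dopamine calcium response is measured in a force-coupled, tetracycline-inducible Hek293 Trex D2 line. Compound-only kinetic reads over 180 s flag agonists before dopamine addition.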
D3 ag: activates human D3 dopamine receptor beta-arrestin recruitment; shares compounds with D2 ag-1; DiscoveRx D3 beta-arrestin cells, luminescence, 90 min; Potency, µM (doses to about 76.9 µM), inactives show at the highest dose activation, usual class: activators; hit rate 4% among 2,300;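 also: potency is read from the fitted curve at half-maximal effect; 100% = dopamine control response; nearly all actives have a fitted effect of over 70% in size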
Target sequence (P35462 whole entry, looked up): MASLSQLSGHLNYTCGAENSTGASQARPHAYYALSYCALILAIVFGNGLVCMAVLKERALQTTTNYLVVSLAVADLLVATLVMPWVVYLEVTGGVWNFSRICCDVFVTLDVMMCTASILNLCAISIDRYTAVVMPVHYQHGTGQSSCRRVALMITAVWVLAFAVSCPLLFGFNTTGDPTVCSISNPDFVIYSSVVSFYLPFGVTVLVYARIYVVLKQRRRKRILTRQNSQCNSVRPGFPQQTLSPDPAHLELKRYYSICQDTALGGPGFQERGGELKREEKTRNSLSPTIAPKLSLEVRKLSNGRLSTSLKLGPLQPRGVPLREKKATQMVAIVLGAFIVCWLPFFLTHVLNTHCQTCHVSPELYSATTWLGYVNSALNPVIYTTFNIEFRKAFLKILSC
D2 ag-3: counter-screen for D3 agonists: human D2 dopamine receptor agonism; shares compounds with D2 ag-1; DiscoveRx PathHunter D2 beta-arrestin, luminescence, 90 min; response scale: percent relative to full dopamine signal; Potency, µM (top dose mostly 76.9 µM), without a hit: top-dose activation, hits mostly activators; hit rate 5.9% among 2,300; AID 720507; also: potency is read from the fitted curve at half-maximal effect; % of control where 0% means no effect; nearly all actives have a fitted effect of over 70% in size
Starred values were filed as active, the others as inactive; u = inconclusive; x = no result shown; ! = repeats disagree. Unless noted, calls follow the shape of the dose curve; as a rule, active = well fitted activation curve with a large enough effect; inconclusive = small, poorly fitted or top-dose-only effect; inactive = flat fitted curve, though single readings scatter.

SMILES	D2 antagonist	D2 PAM-1	D2 ag-1	D2 ag-2	D2 PAM-2	D3 ag	D2 ag-3
CN(Cc1ccccc1)C(=O)c1ccc(NC(=O)Cc2cccc(NC(=O)C3CCN(C(=O)C4CCC4)CC3)c2)cc1	-6	-7	1	2	9	-1%	-2%
Cc1[nH]c2ccccc2c1CN1CCN(c2ccccn2)CC1	56*	-17	51*	3	-22	-12%	6%
CCC1CCCCN1S(=O)(=O)c1ccc(NC(=O)c2cc(=O)c3c(C)cc(C)cc3o2)cc1 (stereo not given)	x	x	0	x	11	x	x
COC1CCN(Cc2c(C(=O)N3CCN(C4CCCCC4)CC3)nc3ccccn23)CC1	-8	-7	59*	-1	-21	0%	-7%
CC(C)CCn1nnnc1CN1CCN(c2ccccc2)CC1	50*	-6	52*	4	-19	-7%	10%
Cc1ccc(NC(=O)C[n+]2cc(-c3ccccc3)n3c2CCC3)c(C)c1	65*	-5	81*	1	-20	-23%	0%
COc1cccc(/C=C/C(=O)OCC(=O)NCCc2ccccc2)c1	9	-3	46*	-2	-20	-10%	-4%
O=C(O)CCCCCCCCc1cn(CCc2c[nH]c3ccccc23)nn1	-1	-8	93*	-2	-20	3%	-2%
COc1ccc([C@H]2CC(=O)C=C(c3ccc4c5c(cccc35)CC4)C2)cc1	-8	-5	0	-2	0	-9%	-6%
CCC(C(=O)N1CCN(Cc2ccc3c(c2)OCO3)CC1)n1c(=O)[nH]c2ccccc2c1=O (stereo not given)	3	-9	46*	-9	-9	-3%	5%
CNC[C@H](O)c1cccc(O)c1	91*	5	77*	2	-28	-1%	u
Cc1c(Cl)cccc1NC(=O)CSc1nc2ncccc2o1	x	x	x	x	-1	x	x
COc1ccc(OC(=O)c2nc(SCc3ccccc3C)ncc2Cl)cc1	x	x	1	x	-8	x	x
Nc1nc(CN2CCN(c3ccccc3)CC2)nc(N2CCCc3ccccc32)n1	x	54*	x	u	x	35µM*	u
O=C1OC(N2CCN(C(=O)c3ccco3)CC2)c2ccccc21 (stereo not given)	x	-12	x	6	x	24%	14%
FC(F)(F)c1ccccc1CN1CCCC(N2CCN(c3ccccc3)CC2)C1 (stereo not given)	78*	-15	62*	-1	-25	-4%	21%
COc1cccc(NC(=O)CN(C)C(=O)C(Sc2ccccc2)c2ccccc2)c1 (stereo not given)	0	-13	0	-4	-13	-4%	0%
COCc1c(C(=O)N2CCN(CCOc3ccccc3)CC2)oc2ccccc12	77*	10	80*	u	-22	0.32µM*	u
CCOC(=O)N1CCN(CC(=O)Nc2c(C(=O)OC)[nH]c3cc(C)ccc23)CC1	x	-7	x	15	-12	u	16%
Cc1c(Cl)cccc1NC(=O)CC(c1ccc(F)cc1)N1Cc2ccccc2C1=O (stereo not given)	x	x	x	x	1	x	x
O=C(c1cc(-c2ccc(F)cc2)on1)N1CCCC1	25	-3	0	0	-11	-11%	-3%
COc1ccc2nc(/N=C(\N)NC(=O)C(C)(C)C)nc(C)c2c1	35*	-34	1	-1	-9	-7%	1%
CC(C(=O)Nc1cccc([N+](=O)[O-])c1)N1CCN(C/C=C/c2ccccc2)CC1 (stereo not given)	47*	-20	72*	9	-30	26%	u
COc1ccc(-c2nc3sc(CCNC(=O)C(=O)Nc4ccccc4C#N)c(C)n3n2)cc1	x	x	0	x	13	x	x

Compound activity (PubChem)
